# Sampled rows, rich in hits. Any-hit rate of the full collection: about 1.2%.
# ERK EGF inh: blocks ERK signaling stimulated by EGF. AID 1454. HEK293-V1b, EGF-stimulated phospho-ERK AlphaScreen. 130,000 tested, 0.41% active. Potency, µM (titrated, usually from 11.5 µM), without a hit: at the top dose activity change, negative = inhibition, most hits filed as inhibitors;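 further: potency means the concentration at half of the fitted maximal effect; plate controls were stimulated vehicle wells for no effect and unstimulated vehicle basal for full effect; nearly all actives have a fitted effect of over 55% in size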
#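 Stably V1b-transfected HEK293 cells; 30 min compound, then EGF 25 nM final for 5 min at 37C; 10 min lysis; phospho-ERK by AlphaScreen after 5 hr beads at room temperature.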
# GLA inh pH 4.5: alpha-galactosidase A (human) inhibition, pH 4.5. activity change, negative = inhibition, % at 105 µM. AID 1467. 230,000 tested, under 10 active. purified enzyme, 4-MU-alpha-Gal fluorescence, pH 4.5;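 further: 0% = full activity with enzyme and -100% = basal without enzyme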
# Target sequence (P06280 whole entry, looked up): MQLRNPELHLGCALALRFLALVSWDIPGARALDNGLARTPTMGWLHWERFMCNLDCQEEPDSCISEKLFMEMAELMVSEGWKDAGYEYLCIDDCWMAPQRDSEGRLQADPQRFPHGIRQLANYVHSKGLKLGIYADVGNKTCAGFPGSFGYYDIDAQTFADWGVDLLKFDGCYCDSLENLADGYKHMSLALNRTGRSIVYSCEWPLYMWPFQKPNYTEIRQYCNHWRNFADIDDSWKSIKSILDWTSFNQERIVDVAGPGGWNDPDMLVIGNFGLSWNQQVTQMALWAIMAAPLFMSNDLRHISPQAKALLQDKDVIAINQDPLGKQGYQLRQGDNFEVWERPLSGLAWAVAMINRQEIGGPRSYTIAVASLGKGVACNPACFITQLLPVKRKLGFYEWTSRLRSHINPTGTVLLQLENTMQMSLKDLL
# HTT ATP protect: protects HTT-Q103 PC12 cells, measured by ATP; PC12 HTT-Q103 induced, cytoprotection, ATP luminescence, 40 h; Potency, µM (doses to about 56.4 µM), for the others: cytoprotection (ATP increase), actives largely listed as activators; 230,000 tested, 0.14% active; further: potency means the concentration at half of the fitted maximal effect; % of control where 0% means no effect; nearly all actives have a fitted effect of over 45% in size
#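 ATP quantification (ATPlite) reports survival of PC12 cells in which tebufenozide, 100 nM final, switches on Htt exon 1 with 103 glutamines linked to GFP; compounds are titrated.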
# GLA spleen mod: inhibitors or activators of human alpha-galactosidase in spleen homogenate; P06280; human spleen homogenate, 4MU-alpha-Gal fluorescence, 40 min; Potency, µM (top dose mostly 80 µM), for the others: at the highest dose activity change, negative = inhibition, hits mostly inhibitors; 240,000 tested, 0.008% active;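 further: potency means the concentration at half of the fitted maximal effect; 0% = enzyme with vehicle and -100% = no enzyme basal signal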
#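 Human spleen homogenate (1 ug) was the enzyme source, with 4-methylumbelliferyl-alpha-D-galactopyranoside (1 mM final) in pH 5.0 citrate buffer with 0.01% Tween-20. Compounds were titrated; after 40 min at 37C, NaOH/glycine stop, 4-MU fluorescence read; AC50 from Hill fits.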
# HTT aggregate: mutant huntingtin aggregation inhibition; Potency, µM (doses to about 46.1 µM), without a hit: top-dose activity change, negative = inhibition, most hits filed as inhibitors; 220,000 tested, 1.1% active; PC12 HttQ103-GFP aggregates, Acumen cytometry, 40 h; further: potency means the concentration at half of the fitted maximal effect; on the % scale 0 is the no-effect control and ±100 the full control effect; nearly all actives have a fitted effect of over 60% in size
#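 Read-out: GFP aggregate count by laser scanning cytometer (488 nm excitation, 500-530 nm emission, 1–25 µm objects >6 SD above background). Cells: PC12, inducible HTTex1-Q103-GFP, 100 nM tebufenozide; compounds titrated.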
# * hit, by the source's call; u = inconclusive; x = no result given; [ ] = another dose, or the depositor's remark. The call rests on the fitted dose curve; in most records, active means well fitted curve in the direction sought with a large enough effect; inconclusive means small, poorly fitted or top-dose-only effect, or another doubt; inactive means no such curve, though single readings can be large; an effect the other way counts as inactive or inconclusive.
SMILES,ERK EGF inh,GLA inh pH 4.5,HTT ATP protect,GLA spleen mod,HTT aggregate
CCCCc1cc2c(cn1)=C(OC(=O)c1ccc(Cl)nc1)C(C)(OC(=O)CC)C(=O)C=2 (centres undefined),x,7,5%[10 µM],6%[17.5 µM],x
O=c1c2ccccc2nc(-c2ccc(Cl)c(Cl)c2)n1O,x,-11,-1%[10 µM],2%,u
CCNc1ncc2nc(-c3ccc(Cl)cc3)c(=O)n(-c3ccccc3)c2n1,-7%,x,-18%,16%,x
Cc1ccc(C)c(NC(=O)c2ccccc2NS(=O)(=O)c2cc([N+](=O)[O-])ccc2C)c1,-1%,-6,-52%[10 µM],-16%,2.8µM*
Cc1ccc(C)c(NC(=O)CCC(=O)N/N=C/c2cc([N+](=O)[O-])ccc2O)c1,0%,-5,16%[10 µM],-15%,-9%[9.22 µM]
COc1ccc2nc(Sc3c([N+](=O)[O-])nc(C)n3Cc3ccccc3)[nH]c2c1,x,8,13µM*,-13%,x
O=C(O)C(O)C(O)(Cc1ccc(O)cc1)C(=O)O (centres undefined),-11%,0,-28%,-14%,x
N#C/C(=C/c1ccc(N2CCCCC2)o1)C(=O)Nc1ccc2ccccc2c1,-7%,-7,1%[10 µM],-6%,2.5µM*
Cc1cccc(N2C(=O)CC(SC(=Nc3ccccc3)Nc3ccccc3)C2=O)c1 (centres undefined),x,-11,x,-3%,3.2µM*
CC(C)(C)C(=O)Nc1ccc(C(=O)N/N=C/c2ccccc2OC(=O)c2ccc(Cl)cc2)cc1,14%,9,-88%[10 µM],11%,u
Nc1nc(-c2ccccc2)c(-c2ccc([N+](=O)[O-])cc2)s1,25µM*,5,-74%,-6%,u
NC(=O)[C@@H]1CSSCCC(=O)N[C@@H](CCCCN=C(N)N)C(=O)NCC(=O)N[C@@H](CC(=O)O)C(=O)N[C@@H](Cc2c[nH]c3ccccc23)C(=O)N2CCC[C@H]2C(=O)N1,x,x,7%,x,3%
CNC(=O)COC(=O)c1ccccc1C(=O)c1ccc(Cl)c([N+](=O)[O-])c1,u,6,-35%[10 µM],-10%,28µM*
O=C1NC(c2ccc(Cl)cc2)Nc2ccccc21 (centres undefined),u,3,-32%[10 µM],2%,-12%[9.22 µM]
N#Cc1cccc(-c2nc(NCc3cccs3)c3ccccc3n2)c1,x,x,-10%,0%,x
C=CCn1c(NC(=O)c2ccccc2)c(C#N)c2nc3ccccc3nc21,x,x,-25%[10 µM],x,x
Nc1c(S(=O)(=O)c2ccccc2)c2nc3ccccc3nc2n1Cc1ccco1,x,28,-48%,u,-18%
Oc1c(C(c2ccccn2)N2CCCCC2)cc(Cl)c2cccnc12 (centres undefined),2%[57.5 µM],-1,-141%,-8%,25µM*
COC(=O)C1=C(C)NC(C)=C(C(=O)OCCN2CCN(C(c3ccccc3)c3ccccc3)CC2)C1c1cccc([N+](=O)[O-])c1 (centres undefined),x,x,-69%,x,-26%
Cc1cccc(OCC(=O)N2CCN(c3nnc(-c4ccccc4)c4ccccc34)CC2)c1,-10%[57.5 µM],-2,14%[10 µM],6%,5%[9.22 µM]
O=C(Nc1ccc(CN2CCOCC2)cc1)c1ccc(-c2ccc(Cl)cc2Cl)o1,25µM*,-4,-44%,7%,u
Cc1ccc(C(C(=O)NCC2CCCO2)N(Cc2ccccc2)C(=O)c2ccc(-c3ccccc3)[nH]2)o1 (centres undefined),7%,-14,x,4%,0.13µM*
Cc1cc(O)c(C(C)C)cc1NC1=NS(=O)(=O)c2ccccc21,x,-5,23%,7%,-8%
c1ccc(CCc2ccccc2-c2nc(-c3cccnc3)no2)cc1,x,-13,-13%,-5%,20µM*
O=C(Oc1cccc(Nc2ncnc3ccccc23)c1)c1cccnc1,14µM*,-18,x,-2%,x
SMILES,ERK EGF inh,GLA inh pH 4.5,HTT ATP protect,GLA spleen mod,HTT aggregate
O=c1c(-c2ccc(F)cc2)nc2cnc(Oc3ccccc3)nc2n1Cc1cccs1,x,x,u,12%,x
Cc1ccc2cccc(OC(=O)/C=C\c3ccccc3)c2n1,9%,-2,3.2µM*,-6%,10%[9.22 µM]
CC(c1ccon1)N(C)Cc1cn(C)nc1-c1ccc2c(c1)OCCO2 (centres undefined),-2%[57.5 µM],0,12%[10 µM],-12%,-17%[9.22 µM]
COc1cc(C(=O)Oc2cccc(Nc3ncnc4ccccc34)c2)cc(OC)c1OC,x,-5,-42%,-3%,-16%
COc1ccc(NC(=O)c2ccc3ccccc3c2)cc1NS(=O)(=O)c1ccc(F)cc1,-5%,4,8%[10 µM],3%,5%
CN(C(=O)COc1ccccc1C(=O)NCCOc1ccccc1)c1ccccc1,32µM*,-7,x,-3%,u
COc1cccc(-n2nc(C#N)c(Cl)cc2=O)c1,4%,4,-173%,8%,3.5µM*
COc1ccccc1CNc1ncnc2ccc(-c3ccoc3)cc12,x,x,-48%,-4%,x
CC(=O)OCCBr,x,x,x,11%,x
COc1ccc(-n2c(C)c([N+](=O)[O-])c3ccc(O)c(CN4CCCCC4)c32)cc1,x,-19,-7%,-9%,10µM*
CCN(CC)c1ccc(/C=N/NC(=O)Cc2cccs2)c(O)c1,7%,3,-89%[10 µM],-2%,25µM*
CNC(=O)c1nnsc1S(=O)c1ccc(Cl)cc1 (centres undefined),-3%,-4,-142%,-12%,14µM*
CCOc1cccc(/C=N/Nc2ccc(S(=O)(=O)N(CC)CC)cn2)c1O,3%,4,-66%[10 µM],7%,1.4µM*
COc1ncc2nc(-c3cn(C)c4ccccc34)c(=O)n(CCC#N)c2n1,x,x,1%,1%,x
O=C(OCc1ccccc1F)c1ccc2c(c1)-c1ccccc1C2=O,x,-9,-7%,0%,0.79µM*
CCN(CC)CCNc1ccc(CO)c2sc3ccccc3c(=O)c12,17%,-20,-331%,-1%,13µM*
CCC(C)C(NC(=O)OC(C)(C)C)C(=O)NC1COC2CC(n3ccc(NC(C)=O)nc3=O)OC12 (centres undefined),x,x,x,11%,x
CSCc1nnc(NC(=O)c2ccc(S(=O)(=O)N(CC(C)C)CC(C)C)cc2)o1,x,4,-60%,0%,10µM*
Cc1cccc(NC(=S)NCCc2c[nH]c3ccccc23)c1,13%,-8,9%[10 µM],3%,11µM*
CCOc1ccc(NC2=C(OC)C(=O)c3ccccc3C2=O)cc1,13µM*,-5,-60%[10 µM],4%,u
COc1ccc(-c2nc(-c3ccccc3OC)no2)cc1OC,x,-5,-41%,7%,-8%
